Test results from paper doi:10.1101/2024.03.05.583629.

Biological target: pT7_6His-AlfaTag-HOXD13 (human, UniProt P35453 263-343)
Test: PADIT-seq
Conditions: dsDNA, one strand shown

Sequence of pT7_6His-AlfaTag-HOXD13 (P35453 263-343): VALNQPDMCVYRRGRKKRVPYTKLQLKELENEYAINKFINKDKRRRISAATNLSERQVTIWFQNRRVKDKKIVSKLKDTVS

Row | Sequence | binding signal
1 | CTCGAGGATATCAAGATCTGGCCTCGGCTATTTAAAAGGAACCTCTAGCTAGCCGACTCACTATAGGGATAATCGCCCTGAGCAAAGACC | 2.42 ± 0.0909 log2FC
2 | CTCGAGGATATCAAGATCTGGCCTCGGCCCACTAAAAGGAACCTCTAGCTAGCCGACTCACTATAGGGATAATCGCCCTGAGCAAAGACC | 1.42 ± 0.114 log2FC
3 | CTCGAGGATATCAAGATCTGGCCTCGGCGCGCTAAAAGGAACCTCTAGCTAGCCGACTCACTATAGGGATAATCGCCCTGAGCAAAGACC | -0.366 ± 0.0916 log2FC
4 | CTCGAGGATATCAAGATCTGGCCTCGGCGTTTTAGATGGAACCTCTAGCTAGCCGACTCACTATAGGGATAATCGCCCTGAGCAAAGACC | 0.145 ± 0.106 log2FC
5 | CTCGAGGATATCAAGATCTGGCCTCGGCTTTTTACTAGGAACCTCTAGCTAGCCGACTCACTATAGGGATAATCGCCCTGAGCAAAGACC | 3.21 ± 0.0865 log2FC
6 | CTCGAGGATATCAAGATCTGGCCTCGGCTCGTTAAAAGGAACCTCTAGCTAGCCGACTCACTATAGGGATAATCGCCCTGAGCAAAGACC | 3.05 ± 0.0768 log2FC
7 | CTCGAGGATATCAAGATCTGGCCTCGGCGCGTGGAAGGGAACCTCTAGCTAGCCGACTCACTATAGGGATAATCGCCCTGAGCAAAGACC | -0.832 ± 0.125 log2FC
8 | CTCGAGGATATCAAGATCTGGCCTCGGCCTAGTAAAAGGAACCTCTAGCTAGCCGACTCACTATAGGGATAATCGCCCTGAGCAAAGACC | 2.42 ± 0.0781 log2FC
9 | CTCGAGGATATCAAGATCTGGCCTCGGCGTTTTACGAGGAACCTCTAGCTAGCCGACTCACTATAGGGATAATCGCCCTGAGCAAAGACC | 3.47 ± 0.133 log2FC
10 | CTCGAGGATATCAAGATCTGGCCTCGGCCTTTTACTCGGAACCTCTAGCTAGCCGACTCACTATAGGGATAATCGCCCTGAGCAAAGACC | 0.504 ± 0.0906 log2FC
11 | CTCGAGGATATCAAGATCTGGCCTCGGCTAGCCACGCGGAACCTCTAGCTAGCCGACTCACTATAGGGATAATCGCCCTGAGCAAAGACC | -1.07 ± 0.127 log2FC
12 | CTCGAGGATATCAAGATCTGGCCTCGGCGTTTTACGTGGAACCTCTAGCTAGCCGACTCACTATAGGGATAATCGCCCTGAGCAAAGACC | 2.36 ± 0.0852 log2FC
13 | CTCGAGGATATCAAGATCTGGCCTCGGCCAACTAAAAGGAACCTCTAGCTAGCCGACTCACTATAGGGATAATCGCCCTGAGCAAAGACC | 0.0444 ± 0.126 log2FC
14 | CTCGAGGATATCAAGATCTGGCCTCGGCCTTTTATTGGGAACCTCTAGCTAGCCGACTCACTATAGGGATAATCGCCCTGAGCAAAGACC | 3.44 ± 0.0778 log2FC
15 | CTCGAGGATATCAAGATCTGGCCTCGGCATTTTAGGAGGAACCTCTAGCTAGCCGACTCACTATAGGGATAATCGCCCTGAGCAAAGACC | 1.62 ± 0.0831 log2FC
16 | CTCGAGGATATCAAGATCTGGCCTCGGCTTTTTATAAGGAACCTCTAGCTAGCCGACTCACTATAGGGATAATCGCCCTGAGCAAAGACC | 3.23 ± 0.0851 log2FC
17 | CTCGAGGATATCAAGATCTGGCCTCGGCTTTTTAATAGGAACCTCTAGCTAGCCGACTCACTATAGGGATAATCGCCCTGAGCAAAGACC | 2.75 ± 0.0795 log2FC
18 | CTCGAGGATATCAAGATCTGGCCTCGGCTAGTTAAAAGGAACCTCTAGCTAGCCGACTCACTATAGGGATAATCGCCCTGAGCAAAGACC | 2.53 ± 0.0756 log2FC
19 | CTCGAGGATATCAAGATCTGGCCTCGGCTTTTTACCCGGAACCTCTAGCTAGCCGACTCACTATAGGGATAATCGCCCTGAGCAAAGACC | -0.11 ± 0.103 log2FC
20 | CTCGAGGATATCAAGATCTGGCCTCGGCGAGATAAAAGGAACCTCTAGCTAGCCGACTCACTATAGGGATAATCGCCCTGAGCAAAGACC | 0.43 ± 0.0919 log2FC
21 | CTCGAGGATATCAAGATCTGGCCTCGGCCAGCTAAAAGGAACCTCTAGCTAGCCGACTCACTATAGGGATAATCGCCCTGAGCAAAGACC | -0.419 ± 0.146 log2FC
22 | CTCGAGGATATCAAGATCTGGCCTCGGCCTTTTAGGTGGAACCTCTAGCTAGCCGACTCACTATAGGGATAATCGCCCTGAGCAAAGACC | 0.366 ± 0.0957 log2FC
23 | CTCGAGGATATCAAGATCTGGCCTCGGCGGACCACGCGGAACCTCTAGCTAGCCGACTCACTATAGGGATAATCGCCCTGAGCAAAGACC | -0.846 ± 0.11 log2FC
24 | CTCGAGGATATCAAGATCTGGCCTCGGCCGGCTAAAAGGAACCTCTAGCTAGCCGACTCACTATAGGGATAATCGCCCTGAGCAAAGACC | -0.621 ± 0.107 log2FC
25 | CTCGAGGATATCAAGATCTGGCCTCGGCAATTTAAAAGGAACCTCTAGCTAGCCGACTCACTATAGGGATAATCGCCCTGAGCAAAGACC | 2.32 ± 0.0729 log2FC
26 | CTCGAGGATATCAAGATCTGGCCTCGGCCTTTTACAAGGAACCTCTAGCTAGCCGACTCACTATAGGGATAATCGCCCTGAGCAAAGACC | 3.37 ± 0.074 log2FC
